Active and inactive are the calls of the source. Rule for the calls: active = hit-call score of the fitted dose curve at least 0.9, where 1 is the maximum; inactive = score below 0.9.

Apoptosis regulator Bcl-2 (Homo sapiens), sequence (P10415 whole entry, looked up): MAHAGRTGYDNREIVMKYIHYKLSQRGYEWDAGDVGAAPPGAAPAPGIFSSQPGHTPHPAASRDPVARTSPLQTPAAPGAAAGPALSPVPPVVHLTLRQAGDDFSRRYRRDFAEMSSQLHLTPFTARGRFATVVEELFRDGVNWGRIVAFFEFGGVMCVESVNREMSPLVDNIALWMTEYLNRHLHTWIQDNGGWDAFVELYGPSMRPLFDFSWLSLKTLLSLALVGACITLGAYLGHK

Read-out in the experiment: Apoptosis regulator Bcl-2 (Homo sapiens) (UniProt P10415)
As to the kind of experiment: LTEA_HepaRG_BCL2: Life Technologies and Expression Analysis (LTEA) Assay for Bcl-2 gene using HepaRG (AID 2283475).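 Note: BCL2 transcript by TaqMan qRT-PCR normalised to ACTB GAPDH and POLR2A.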 The note with it: mRNA level, 48 h; actives raise or lower the signal. The procedure: LTEA_HepaRG is a cell based, multiplexed-readout assay that uses HepaRG, a human liver cell line, with measurements taken at 48 hours after chemical dosing on a 96-well plate.LTEA_HepaRG_BCL2 is one of 102 assay component(s) measured in the LTEA HepaRG cell culture assay. It is a marker of Cell proliferation, survival, death.Data from the assay component LTEA_HepaRG_BCL2 was analyzed into 1 endpoint. This assay endpoint, LTEA_HepaRG_BCL2, was analyzed with bidirectional fitting relative to DMSO as the negative control and baseline of activity. Using a type of inducible reporter, measures of mRNA induction for gain or loss-of-signal activity can be used to understand regulation of transcription factor activity. To generalize the intended target to other relatable targets, this assay endpoint is annotated to the cell cycle intended target family, where the subfamily is Cell proliferation, survival, death.
A total of 1060 chemcials from the ToxCast library were tested in eight-point concentration-response experiments. Cell culture and cytotoxicity assays were conducted at Thermo Fisher Scientific's Custom Services facility (Madison, WI). A single lot of human HepaRG cells (Thermo Fisher Scientific, Frederick, MD) was used for the cell culture experiments. 96-well format collagen type I coated plates of human HepaRG cells were prepared using established methods. Briefly, cryopreserved HepaRG cells were thawed, plated at a density of approximately 100,000 cells/well in HepaRG Thaw, Plate, and General Purpose media (HPRG770, Thermo Fisher Scientific), and incubated for 48 hours. 0.5% DMSO was selected as vehicle control to balance the requisite need of DMSO in HepaRG cultures to maintain differentiation (for example, baseline metabolism, proportions of hepatocytes vs. cholangiocytes), while enabling further hepatic receptor pathway activation (for example, PXR and CAR) in response to chemical exposure. 48 hours after plating, the culture medium was replaced with HepaRG Serum-Free Incudtion Media. Cells were exposed to each test chemical in duplicate and maintained in CO2 incubators for another 48 hours. Chemical plates were thawed to room temperature and 200x concentrations of treatment groups were prepared. 8-point conentration-reponse curves were made with the highest exposure at 100 uM, followed by half-log dilutions, all in 0.5% DMSO. Each test plate contained variouse controls, induction positive controls (1mM phenobarbital), cytotoxicity positive controls ([…] aflatoxin B1), vehicle controls (0.5% DMSO), and total lysis controls (0.5% DMSO). Cell morphology images were taken using an Essen IncuCyte FLR automated microscope, with six 96-well plates imaged in about 24 minutes. Images were captured and exported and JPEG files. Spent culture media was transfered to black-well plates for the LDH assay, and remaining media was sorted at -80 C for later use. Cells were treated with RLT buffer and frozen until shipped for gene expression analysis. Total RNA was isolated from the cell suspension in 75 uL of Buffer RLT (Qiagen, Germantown, MD 20874) by Quintiles/Expression Analysis (Durham, NC) using a custom isolation procedure. Total RNA from each plate well was transferred to a preamplification plate. Fluidigm's 96.96 Dynamic ArrayTM (Fluidigm, Amsterdam, the Netherlands) technology was used for gene expression analyses by quantitative reverse transcription polymerase chain reaction (qRT-PCR, performed by Quintiles/Expression Analysis, Durham, NC)89. Standard TaqManTM Assays (Applied Biosystems/ThermoFisher Scientific, Foster City, CA) were used to assess the expression of 93 genes selected based on their selectivity and sensitivity to important hepatic receptors known to be modulated by environmental chemicals; importance in human hepatocyte functionality; and hepatotoxicity. […]
Turning to `C[N+](C)(C)CC1CO1` (stereo not given), the outcome was inactive.
Still for that read-out and setting: under `[Cl-].[Cl-].[Hg+2]` stands “inactive”; under `Oc1ccccc1Cl`, “inactive”; under `CCCCCCCCn1sccc1=O`, “inactive”.
The same measure, in the same setting: under `O=C(N[C@H](c1ccccc1)[C@@H]1CN2CCC1CC2)c1c(Cl)ccc(C(F)(F)F)c1Cl` stands “inactive”; under `CC(C)(OOC(C)(C)c1ccccc1)c1ccccc1`, “inactive”.
Usually AC50 stands for the midpoint of the concentration-response curve, whichever way the signal moves. In the case of `CC(C)(C)C(O)(CCc1ccc(Cl)cc1)Cn1cncn1` (stereo not given), the concentration at half-maximal activity (AC50) is 79 µM (active).
For `CO[C@@H]1[C@H](OC(=O)NC(=O)CCl)CC[C@]2(CO2)[C@H]1[C@@]1(C)O[C@@H]1CC=C(C)C`, the compound was called inactive.
The same measure, in the same setting: under `N#CC(Br)Br` stands “inactive”; under `CCN(CC)N=O`, “inactive”; under `OCCCl`, “inactive”.
Consider `CCC[CH2][Sn]([Cl])([CH2]CCC)[CH2]CCC`, for which the AC50 was 3.08 µM (active).
Turning to `CC(C)(C)OOC(=O)c1ccccc1`, the outcome was inactive.
`Cc1ccc(N=C=O)cc1N=C=O`: the AC50 is 23.6 µM (active).
The same measure, in the same setting: then `Clc1ccc(C(c2ccc(Cl)cc2)C(Cl)(Cl)Cl)cc1`, with 50 µM (active).
Regarding `CCCCCOC(=O)c1ccccc1C(=O)OCCCCC`, the result was inactive.
On to `COc1cc(C=O)cc2c1[C@H](COC(N)=O)[C@]1(OC(C)=O)ON2C[C@H]2[C@@H]1N2C(C)=O`, for which the outcome was inactive.
On the same count and under the same terms, under `COP(=S)(OC)SCN1C(=O)c2ccccc2C1=O` stands “inactive”; under `Cn1cc(-c2ccccc2)c(=O)c(-c2cccc(C(F)(F)F)c2)c1`, “inactive”.
Same read-out and setting: then `c1ccc(NNc2ccccc2)cc1`, with “inactive”; and `Oc1ccc2ccc3cccc4ccc1c2c34`, with “inactive”.
Still for that read-out and setting: under `Nc1cc(Cl)cc(C(=O)O)c1Cl` stands “inactive”; under `COC(=O)Nc1nc2ccccc2[nH]1`, “inactive”.
Take `CCC12COCN1COC2`: the outcome was inactive.
The same measure, in the same setting: then `CCCSC(=O)N(CCC)CCC`, with “inactive”.
The same measure, in the same setting: under `CN(C)[C@@H]1C(=O)C(C(N)=O)=C(O)[C@@]2(O)C(=O)C3=C(O)c4c(O)cccc4[C@@](C)(O)[C@H]3C[C@@H]12` stands “inactive”; under `Cc1ccc(N)c(N)c1`, “inactive”; under `CC(C)(C)OOC(C)(C)CCC(C)(C)OOC(C)(C)C`, “inactive”.
On the same count and under the same terms, under `CC(C)COC(=O)c1ccccc1C(=O)OCC(C)C` stands “inactive”; under `O=C(Nc1ccccc1)c1ccccc1I`, “inactive”.
On to `CNC(=O)Oc1cccc2c1OC(C)(C)C2`, for which the outcome was inactive.
Take `C[C@]12C=CC3=C4CCC(=O)C=C4CC[C@H]3[C@@H]1CC[C@@H]2O`: the AC50 is 14.8 µM (active).
Turning to `CCC(C)c1ccc(O)cc1` (stereo not given), the call was inactive.
For `Nc1ccc([N+](=O)[O-])cc1`, the result was inactive.
`CCCCC(CC)COC(=O)c1ccc(C(=O)OCC(CC)CCCC)c(C(=O)OCC(CC)CCCC)c1` (stereo not given): the result was inactive.
For the compound `ClCCOCCCl`, the result was inactive.
On the same count and under the same terms, then `O=Cc1ccco1`, with “inactive”.
On the same count and under the same terms, under `O=C(Oc1ccc(Br)cc1)N1CCN2CCC1CC2` stands “inactive”; under `Nc1ccc(Cc2ccc(N)cc2)cc1`, “inactive”; under `N#CC(Br)(Br)C(N)=O`, “inactive”.

The record behind these values is PubChem BioAssay (EPA / NIEHS).
